Potency and outcome data for 45 compounds are collected here from PubChem BioAssay (NCATS).

Structures are written as SMILES. A number with no mark means an inactive call. Results filed as inconclusive are left out. A call without a number means that no potency is given here. Activity calls are given as the source filed them. Calls follow the shape of the dose curve; as a rule, active = well fitted curve in the direction sought with a large enough effect; inconclusive = small, poorly fitted or top-dose-only effect, or another doubt; inactive = no such curve, though single readings can be large; an effect the other way counts as inactive or inconclusive.

In assay [1] the target is Ubiquitin carboxyl-terminal hydrolase 1 (Homo sapiens) (UniProt O94782). Kind of assay: Inhibitors of USP1/UAF1: Pilot qHTS (AID 504865). Also: nearly all actives have a fitted effect of over 35% in size. Also: potency is read from the fitted curve at half-maximal effect. A digest of the protocol:
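USP1/UAF1 complex (1nM) preincubated with compound 15 min at room temperature, then Ub-Rho substrate (150nM final) added. Fluorescence read kinetically at 480/540 nm, 6 reads every 60 seconds. Buffer: 50mM HEPES pH 7.8, 0.5mM EDTA, 0.1 mg/ml BSA, 1mM TCEP, 0.01% Tween-20.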

The target of assay [2] is Luciferin 4-monooxygenase (Photinus pyralis) (UniProt P08659). As to the kind of experiment: Biochemical firefly luciferase enzyme assay for NPC (AID 624030).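 Also: purified P. pyralis luciferase at 10 nM with luciferin and ATP substrate; series mostly up to about 59 µM; nearly all actives have a fitted effect of over 70% in size.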 An outline of the steps:
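Counter-screen for direct inhibition of the luciferase enzyme by approved-drug library compounds, run at 10 nM enzyme in 50 mM Tris acetate (final). Luminescence was read within 5 min of enzyme-buffer addition and normalized to PTC124 versus DMSO (0%).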

In assay [3] the target is Cytochrome P450 3A4 (Homo sapiens) (UniProt P08684). As to the kind of experiment: qHTS Assay for Inhibitors and Substrates of Cytochrome P450 3A4 (AID 884). Also: nearly all actives have a fitted effect of over 50% in size. Also: potency is read from the fitted curve at half-maximal effect. A digest of the protocol: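 Luminescent readout of luciferin produced by CYP3A4 (20 nM) dealkylation of Luciferin-PPXE, 25 uM (its KM). NADPH-driven reaction ran 60 min at RT after 10 min compound preincubation; data scaled to 57 uM ketoconazole as 100% inhibition.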
Chain of Cytochrome P450 3A4 (Homo sapiens) (P08684 whole entry, looked up): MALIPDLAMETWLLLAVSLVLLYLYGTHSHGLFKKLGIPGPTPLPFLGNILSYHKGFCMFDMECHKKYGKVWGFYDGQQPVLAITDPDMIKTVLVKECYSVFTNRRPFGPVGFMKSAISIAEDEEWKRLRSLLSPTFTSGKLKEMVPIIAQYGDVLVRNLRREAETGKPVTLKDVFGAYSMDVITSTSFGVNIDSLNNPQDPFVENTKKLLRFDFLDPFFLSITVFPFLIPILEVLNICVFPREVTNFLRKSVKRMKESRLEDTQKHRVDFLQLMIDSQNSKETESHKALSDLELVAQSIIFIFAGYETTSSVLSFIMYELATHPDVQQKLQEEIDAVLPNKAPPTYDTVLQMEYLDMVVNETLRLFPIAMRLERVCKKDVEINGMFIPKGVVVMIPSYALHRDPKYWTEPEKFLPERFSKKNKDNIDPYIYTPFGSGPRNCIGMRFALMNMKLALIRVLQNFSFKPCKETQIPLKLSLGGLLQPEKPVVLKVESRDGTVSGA

The target is the same in assay [4]. Kind of assay: qHTS Assay for Activators of Cytochrome P450 3A4 (AID 885). Also: nearly all actives have a fitted effect of over 65% in size. An outline of the steps: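 CYP3A4 activity: Luciferin-PPXE O-dealkylation, 25uM substrate, 200mM KPO4, RT throughout. Read-out is luciferase luminescence; higher values reflect activation.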
Assay [5] is described as follows: Confirmation and Secondary Assay for Modulators of Hemoglobin Beta Chain Splicing at IVS2 654 locus (AID 910).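 Also: per-well total GFP intensity by laser scanning cytometry after 2-day treatment.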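 Also: potency is read from the fitted curve at half-maximal effect; potency of activators that raise GFP signal by restoring correct splicing.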 An outline of the steps:
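HeLa cells stably carrying EGFP interrupted by mutant beta-globin IVS2-654 intron (CMV-driven) were treated with compound for 2 days at 37C; corrected splicing was scored as total peak GFP intensity per well (488 nm excitation, 500-520 nm emission).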

Assay [6] can be described thus: Confirmation and Secondary Assay for Modulators of Hemoglobin Beta Chain Splicing at IVS2 705 locus (AID 930).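 Also: HeLa cells stably expressing the EGFP-705 splicing reporter; GFP fluorescence per well restored by corrected splicing of the IVS2-705 intron in EGFP; series mostly up to about 46 µM.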 An outline of the steps:
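HeLa EGFP-705 reporter; 500 cells/well, o/n 37C 5% CO2; cpd 2 d; 488 ex/500-520 em laser scan; total peak GFP intensity/well. Ref: 500 nM […] antisense PNA.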

Chain of Ubiquitin carboxyl-terminal hydrolase 1 (Homo sapiens) (O94782 whole entry, looked up): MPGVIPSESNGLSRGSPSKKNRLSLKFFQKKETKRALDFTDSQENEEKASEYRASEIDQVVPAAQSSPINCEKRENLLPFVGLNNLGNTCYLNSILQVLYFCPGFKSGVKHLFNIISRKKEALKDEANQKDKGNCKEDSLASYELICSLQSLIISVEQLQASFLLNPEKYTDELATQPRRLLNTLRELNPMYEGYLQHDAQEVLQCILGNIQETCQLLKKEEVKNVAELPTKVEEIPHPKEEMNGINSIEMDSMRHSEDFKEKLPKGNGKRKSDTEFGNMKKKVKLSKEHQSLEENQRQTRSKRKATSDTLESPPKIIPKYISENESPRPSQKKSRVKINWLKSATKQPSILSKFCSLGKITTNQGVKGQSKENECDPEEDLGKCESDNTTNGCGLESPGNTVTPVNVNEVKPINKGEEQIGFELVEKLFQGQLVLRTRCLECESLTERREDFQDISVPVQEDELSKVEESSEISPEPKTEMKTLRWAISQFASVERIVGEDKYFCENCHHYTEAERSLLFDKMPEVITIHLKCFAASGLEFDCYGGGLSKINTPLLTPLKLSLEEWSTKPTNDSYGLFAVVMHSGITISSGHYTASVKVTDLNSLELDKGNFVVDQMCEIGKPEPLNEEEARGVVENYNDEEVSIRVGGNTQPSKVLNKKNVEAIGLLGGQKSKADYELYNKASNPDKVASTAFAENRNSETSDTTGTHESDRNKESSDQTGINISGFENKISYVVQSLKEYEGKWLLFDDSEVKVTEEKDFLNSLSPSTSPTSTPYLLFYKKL
Chain of Luciferin 4-monooxygenase (Photinus pyralis) (P08659 whole entry, looked up): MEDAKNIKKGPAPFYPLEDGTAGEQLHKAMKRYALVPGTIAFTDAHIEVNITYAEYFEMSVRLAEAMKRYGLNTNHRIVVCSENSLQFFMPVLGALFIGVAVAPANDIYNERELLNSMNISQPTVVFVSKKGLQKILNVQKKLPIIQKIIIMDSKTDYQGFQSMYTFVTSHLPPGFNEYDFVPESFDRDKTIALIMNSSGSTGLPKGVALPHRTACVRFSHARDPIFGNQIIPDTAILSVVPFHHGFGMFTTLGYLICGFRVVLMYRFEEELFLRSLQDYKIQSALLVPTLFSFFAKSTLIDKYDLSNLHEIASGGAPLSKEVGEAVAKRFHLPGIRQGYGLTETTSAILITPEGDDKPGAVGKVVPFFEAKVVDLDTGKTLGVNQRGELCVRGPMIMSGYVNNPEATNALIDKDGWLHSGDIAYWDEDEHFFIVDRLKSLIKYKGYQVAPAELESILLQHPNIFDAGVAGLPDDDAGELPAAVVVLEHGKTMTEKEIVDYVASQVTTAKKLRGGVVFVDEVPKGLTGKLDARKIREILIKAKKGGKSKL

Regarding `CC[C@]1([C@H]2O[C@@H]([C@@H]3O[C@](O)(CO)[C@@H](C)C[C@H]3C)C[C@H]2C)CC[C@@H]([C@]2(C)CC[C@@]3(C[C@@H](O)[C@@H](C)[C@@H]([C@H](C)[C@H](OC)[C@H](C)C(=O)O)O3)O2)O1`, the Potency result in assay [1] and in assay [2] was “inactive” in each case.
In the case of `CC1(C)C(C(Cl)Cl)C2(Cl)C(Cl)C(Cl)C1(Cl)C2(Cl)Cl` (configuration not stated), in assay [3], the Potency was 7.94 µM (active). The Potency result in assay [4], in assay [5] and in assay [1] was “inactive” throughout. Besides, the compound was classed as inactive in assay [6].
In the case of `COc1ccc(C2Oc3c(I)c(OC)cc(OC)c3CC2O)cc1OC` (configuration not stated), the Potency in assay [3] was 3.16 µM (active). The Potency result in assay [4], in assay [5] and in assay [1] was “inactive” throughout. In addition, the outcome in assay [6] was inactive.
Turning to `CC(=O)O[C@H]1C[C@H]2CC[C@@H]3[C@H]4C[C@@H]([N+]5(C)CCCCC5)[C@@H](OC(C)=O)[C@]4(C)CC[C@@H]3[C@@]2(C)C[C@@H]1[N+]1(C)CCCCC1`, the Potency entry in assay [1] is “inactive”.
On to `COc1cc2c(cc1OC)-c1c(OC)c(OC)c(C=O)c3c1[C@H](C2)N(C)CC3`, for which, in assay [4], the Potency entry is “inactive”. In addition, in assay [1], the Potency is 20 µM (active).
For the compound `C/C=C1/C[C@@H](C)[C@](O)(CO)C(=O)OCC2=CCN3CC[C@@H](OC1=O)C23` (some centres not stated), the Potency entry in assay [3] and in assay [1] was “inactive” each time.
As for `CC(C)N(C(=O)CCl)c1ccccc1`, the Potency entry in assay [3], in assay [5] and in assay [1] was “inactive” each time. Moreover, in assay [6], the call was inactive.
Turning to `CN1C[C@@H](C(=O)N[C@@]2(C)O[C@]3(O)C4CCCN4C(=O)[C@@H](Cc4ccccc4)N3C2=O)C=C2c3cccc4[nH]cc(c34)C[C@@H]21` (some centres not stated), the Potency in assay [1] is 50.1 µM (active).
As to `C[C@H]1O[C@H](O[C@H]2[C@H](O)[C@@H](O)[C@@H](O)[C@H](O)[C@@H]2O)[C@@H](N)C[C@@H]1NC(=N)C(=O)O`, the Potency entry in assay [3], in assay [5] and in assay [1] was “inactive” each time. In addition, the call in assay [6] was inactive.
As to `CN1[C@H]2CC(OC(=O)[C@H](CO)c3ccccc3)C[C@H]1[C@H]1O[C@H]12` (some centres not stated), the Potency result in assay [1] is “inactive”.
Regarding `CCC1C(=O)OC[C@H]1Cc1cncn1C` (some centres not stated), in assay [3], the Potency was 20 µM (active). Besides, the Potency entry in assay [4], in assay [5] and in assay [1] was “inactive” throughout. Besides, the compound was classed as inactive in assay [6].
Regarding `Cc1cc2nc3c(=O)[nH]c(=O)nc-3n(C[C@H](O)[C@H](O)[C@H](O)COP(=O)(O)OP(=O)(O)OC[C@H]3O[C@@H](n4cnc5c(N)ncnc54)[C@H](O)[C@@H]3O)c2cc1C`, the Potency in assay [1] was 50.1 µM (active).
Same read-out and setting: with `C[C@]12CCC3C(CC[C@]4(O)C[C@@H](O)CC[C@]34C=O)[C@@]1(O)CC[C@@H]2C1=CC(=O)OC1` (some centres not stated) the entry was “inactive”.
On to `CSc1nc(NC(C)C)nc(NC(C)C)n1`, for which the Potency result in assay [3], in assay [5] and in assay [1] was “inactive” in each case. Further, the compound was called inactive in assay [6].
In the case of `CC(=O)N1CCN(c2ccc(OC[C@@H]3CO[C@@](Cn4ccnc4)(c4ccc(Cl)cc4Cl)O3)cc2)CC1`, the Potency result in assay [1] is “inactive”.
Same read-out and setting: with `CC[C@@H]1CN2CCc3cc(OC)c(OC)cc3[C@H]2C[C@@H]1C[C@H]1NCCc2cc(OC)c(OC)cc21` the entry was “inactive”; with `CC[C@@H]1CN2CCc3cc(OC)c(OC)cc3[C@@H]2C[C@@H]1C[C@H]1NCCc2cc(OC)c(OC)cc21`, “inactive”; with `NCC1O[C@@H](O[C@H]2C(O)C(O[C@@H]3C(O[C@H]4OC(CO)C(O)C(O)C4N)C(N)CC(N)[C@H]3O)O[C@@H]2CO)C(N)C(O)C1O` (some centres not stated), “inactive”.
`CCCCN(CC)c1c([N+](=O)[O-])cc(C(F)(F)F)cc1[N+](=O)[O-]`: the Potency result in assay [4], in assay [5] and in assay [1] was “inactive” each time. For the same compound, in assay [6], the call was inactive.
Consider `C[C@]12CC[C@@H]3c4ccc(O)cc4C[C@@H](CCCCCCCCCS(=O)CCCC(F)(F)C(F)(F)F)C3[C@@H]1CC[C@@H]2O` (some centres not stated), for which the Potency entry in assay [1] is “inactive”.
Same read-out and setting: with `NC[C@@H]1O[C@H](OC2[C@@H](CO)O[C@@H](OC3[C@H](O)[C@H](N)C[C@H](N)[C@H]3OC3O[C@H](CO)[C@@H](O)[C@H](O)[C@@H]3N)[C@H]2O)C(N)[C@H](O)[C@@H]1O` (some centres not stated) the entry was “inactive”.
On to `C[C@@]1([C@@H](NP(=O)(c2ccccc2)c2ccccc2)c2ccccc2)C[C@H]1CCO`, for which the Potency in assay [3] was 7.94 µM (active). The Potency entry in assay [4] was “inactive”.
With `COc1ccc(C(=O)O)cc1OC`, the Potency result in assay [3], in assay [5] and in assay [1] was “inactive” each time. In addition, in assay [6], the compound was classed as inactive.
As to `CC1CC(C)C(=O)[C@H](C(O)CC2CC(=O)NC(=O)C2)C1` (some centres not stated), the Potency result in assay [5] and in assay [1] was “inactive” throughout. Further, in assay [6], the compound was called inactive.
For the compound `OCC1OC(n2cnc3cc(Cl)c(Cl)cc32)C(O)C1O` (configuration not stated), the Potency entry in assay [3], in assay [5] and in assay [1] was “inactive” in each case. For the same compound, the outcome in assay [6] was inactive.
With `CC(=O)OCC1=C(C(=O)O)N2C(=O)C(NC(=O)CCCC(N)C(=O)O)C2SC1` (configuration not stated), the Potency result in assay [3], in assay [5] and in assay [1] was “inactive” throughout. Besides, in assay [6], the compound was classed as inactive.
With `CCC1C2CC3C4N(C)c5ccccc5[C@]45CC(C2C5O)N3C1O` (some centres not stated), the Potency result in assay [3], in assay [5] and in assay [1] was “inactive” throughout. Also, the compound was called inactive in assay [6].
For `Cc1cccc2c3c(ccc12)C1=C(C(=O)C3=O)C(C)CO1` (configuration not stated), the Potency entry in assay [4] was “inactive”. Also, in assay [1], the Potency was 50.1 µM (active).
As for `CCCC/C=C/[C@@H](NP(=O)(c1ccccc1)c1ccccc1)c1ccccc1OC`, the Potency in assay [3] was 6.31 µM (active). Also, the Potency result in assay [4] is “inactive”.
As for `CNNC`, the Potency entry in assay [4], in assay [5] and in assay [1] was “inactive” throughout. The call in assay [6] was inactive.
In the case of `COC(=O)[C@@H]1C[C@@]1(C)[C@@H](NP(=O)(c1ccccc1)c1ccccc1)c1ccccc1`, the Potency in assay [3] is 7.94 µM (active). In addition, in assay [4], the Potency result was “inactive”.
As to `CC[C@]1(O)CC(O[C@@H]2CC(N(C)C)C(O)C(C)O2)c2c(cc3c(c2O)C(=O)c2c(O)cccc2C3=O)C1C(=O)OC` (some centres not stated), the Potency result in assay [4] was “inactive”. Moreover, the Potency is 15.8 µM (active) in assay [5] and 56.2 µM (active) in assay [1].
As for `CC1CC(Cl)CCC1C(=O)OC(C)(C)C` (configuration not stated), the Potency entry in assay [3], in assay [5] and in assay [1] was “inactive” each time. Besides, the compound was classed as inactive in assay [6].
Consider `C=C[C@@H]1C[C@@]1(C)[C@@H](NP(=O)(c1ccccc1)c1ccccc1)c1ccccc1`, for which, in assay [3], the Potency is 10 µM (active). Also, the Potency entry in assay [4] was “inactive”.
`NC1C[C@H]1c1ccccc1` (some centres not stated): the Potency result in assay [3], in assay [5] and in assay [1] was “inactive” each time. In addition, the outcome in assay [6] was inactive.
For `COC(=O)[C@]1(C)CC[C@@]2(C)CC[C@@]3(C)C4=CC=C5C(=CC(=O)C(O)=C5C)[C@@]4(C)CC[C@@]3(C)C2C1` (some centres not stated), the Potency result in assay [4] and in assay [5] was “inactive” in each case. The call in assay [6] was inactive. In assay [1], the Potency was 44.7 µM (active).
For the compound `CCCC/C(C)=C/[C@@H](NP(=O)(c1ccccc1)c1ccccc1)c1ccccc1`, in assay [3], the Potency was 2.51 µM (active). In addition, the Potency result in assay [4] was “inactive”.
In the case of `CN(C)C1C(=O)C(C(N)=O)=C(O)[C@@]2(O)C(=O)C3=C(O)c4c(O)cccc4[C@@](C)(O)C3CC12` (some centres not stated), the Potency result in assay [3], in assay [5] and in assay [1] was “inactive” in each case. Moreover, in assay [6], the outcome was inactive.
With `C=C(CC1(CNP(=O)(c2ccccc2)c2ccccc2)CC1)c1ccccc1`, the Potency in assay [3] was 3.98 µM (active). Besides, in assay [4], the Potency result is “inactive”.
On to `C=C(C)c1ccccc1`, for which the Potency entry in assay [3] is “inactive”.
In the case of `C=CCO[C@@H](Cn1ccnc1)c1ccc(Cl)cc1Cl`, the Potency entry in assay [4] and in assay [1] was “inactive” each time.
Consider `C[C@@]12C=CC(=O)C=C1CCC1C2CC[C@]2(C)C(=O)CCC12` (some centres not stated), for which the Potency entry in assay [3], in assay [5] and in assay [1] was “inactive” in each case. For the same compound, the outcome in assay [6] was inactive.
`CC(=O)OC1C2CCC3C1(CC(O)[C@@]1(O)[C@@H](CC(O)C1(C)C)[C@]3(C)O)C[C@@]2(C)O` (some centres not stated): the Potency entry in assay [3], in assay [5] and in assay [1] was “inactive” in each case. For the same compound, in assay [6], the result was inactive.
Turning to `C=CCN1CC[C@]23c4c5ccc(O)c4OC2C(=O)CC[C@]3(O)C1C5` (some centres not stated), the Potency entry in assay [5] and in assay [1] was “inactive” each time. The outcome in assay [6] was inactive.
Take `NCC(N)C(=O)c1ccccc1` (configuration not stated): the Potency result in assay [3], in assay [5] and in assay [1] was “inactive” throughout. Besides, in assay [6], the compound was called inactive.
